# Data published in PubChem BioAssay.
# Results filed as inconclusive are left out. Calls of active or inactive are those of the source.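 The calls were made as follows, unless noted: active = efflux inhibition above 0.42, the validation set average plus 4 SD; inconclusive = no clear call, values can overlap the other calls; inactive = the rest.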
# Legend:
# [1] = rapamycin-like changes in RPL19A-GFP expression – cell-based, S. cerevisiae, multiplex flow cytometry, primary screen (AID 1862; in the data active = percent of DMSO control GFP below about 86%;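 also: lower values mimic rapamycin by blocking the RPL19A rise seen in DMSO cells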); settings: S. cerevisiae RPL19A-GFP strain, flow cytometry fluorescence, 3 h; at 10 µM; stronger effect = lower value
# [2] = TOR pathway GLN3 branch reporter MEP2-GFP changes – S. cerevisiae, multiplex flow cytometry, primary screen (AID 1867;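 active = GFP response, as percent of the DMSO control, above the screen-wide mean plus 3 SD, about 139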;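 also: median GFP channel fluorescence of barcode-gated MEP2-GFP cells measured by flow cytometry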); settings: S. cerevisiae MEP2-GFP strain, 3 h, at 10 µM, stronger effect = higher value, 100% means same as DMSO wells
# [3] = TOR pathway RTG branch CIT2 reporter changes – S. cerevisiae, GFP fusion, multiplex flow cytometry, primary screen (AID 1870;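 active = percent response above a set limit, the screen-wide mean plus 3 SD, cut at about 130% in these data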;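 also: barcoded CIT2-GFP strain pooled with four other GFP strains with rapamycin as positive control; median GFP fluorescence per well over plate mean of DMSO wells so 100% = DMSO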); settings: S. cerevisiae CIT2-GFP expression, 3 h, at 10 µM, stronger effect = higher value
# [4] = TOR pathway LAP4-GFP level changes – S. cerevisiae, multiplex flow cytometry, primary screen (AID 1873;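 active = GFP signal, as percent of the solvent control, above the screen mean plus 3 SD, about 149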); settings: S. cerevisiae LAP4-GFP expression, 3 h, at 10 µM, stronger effect = higher value
# [5] = yeast AGP1-GFP level changes, GLN3 branch – cell-based, multiplex flow cytometry, S. cerevisiae, primary screen (AID 1887;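 active = GFP signal above the screen-wide mean plus 3 SD, that is over about 124.5% of the solvent control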;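 also: AGP1-GFP fusion strain of S. cerevisiae within a five-strain barcoded multiplex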); settings: 3 h, at 10 µM, stronger effect = higher value
# [6] = reduced mouse 2C T cell binding to pMHC/ICAM-1 vesicles – MLPCN validation set, flow cytometry, LFA-1/ICAM-1 modulator project, pilot screen (AID 2523;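 active = response below a set limit, under 55% cells CD8-positive and vesicle-bound, and CD8 cells' 90th-percentile brightness under 279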;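 as to vesicle binding response: mean PE anti-B7-1 fluorescence of CD8+ cells relative to row control; 100% = QL9-loaded vesicles with DMSO vehicle in the same plate row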); settings: 2C mouse CD8+ T cells, at 7 µM, stronger effect = lower value; double positive events: measured here: CD8+/vesicle+ event percentage
# [7] = target: Integrin beta-1 (Homo sapiens) + Integrin alpha-4 (Homo sapiens) (UniProt P13612+P05556); assay: alpha4beta1 integrin LIBS antibody binding reduction – U937 cells, HUTS-21 mAb, flow cytometry, validation set, VLA-4 allosteric modulator project, pilot screen (AID 2674;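 active = inhibition above 50%, about 3 SD of the validation set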;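 also: antibody binding induced by the VLA-4 ligand LDV present at three times its Kd; 0% = LDV ligand with antibody and no compound and 100% = antibody without LDV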); settings: HUTS-21 LIBS mAb binding, at 6.7 µM, stronger effect = higher value, binding induced by LDV ligand
# [8] = calorie-restriction mimetic ROS inhibitors, yeast – validation compound set, pilot screen (AID 2706;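 active = superoxide response below 65% of plate, a cut near 3 SD across the whole screen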;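 also: yeast exposed to compound for one week at 30 degrees C before staining; 100% = mean of all compound wells on the same plate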); settings: S. cerevisiae aging, superoxide DHE fluorescence; at 10 µM; stronger effect = lower value
# [9] = target: Beta-adrenergic receptor kinase 1 (Homo sapiens) (UniProt P25098); assay: GRK2 binders displacing RNA aptamer, biochemical, validation, human GRK2, bead flow cytometry (AID 488806;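 active = aptamer binding inhibition above 30%, about 3 SD of noise from non-fluorescent compounds; inactive = inhibition at or below 30%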); settings: bead-bound GRK2, FAM-aptamer displacement, at 10 µM, stronger effect = higher value
# [10] = target: Beta-2 adrenergic receptor (Homo sapiens) (UniProt P07550); assay: agonist-induced loss of surface beta2AR – cell-based, FAP fluorogen, flow cytometry, validation set, pilot screen (AID 504459;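 active = percent response above 42, roughly 3 SD of non-fluorescent test compounds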;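 also: agonist-driven loss of surface beta2AR via internalization measured by FAP dye flow cytometry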); settings: Am2.2-beta2AR cells, at 10 µM, stronger effect = higher value
# [11] = target: AP-2 complex subunit beta (Homo sapiens) (UniProt P63010); assay: beta-arrestin/AP2 interaction blockers – biochemical, validation set, GST-AP2 beads, flow cytometry, pilot screen (AID 504541;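 active = inhibition above 54%, about 3 SD of non-fluorescent compounds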;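 also: AP2 carries R879A mutation and is captured from E. coli lysate; bead-bound FITC arrestin peptide fluorescence measuring arrestin peptide binding to AP2; 0% = DMSO wells and 100% = excess unlabeled arrestin peptide control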); settings: FITC arrestin peptide, at 10 µM, stronger effect = higher value, AP2 beta2 appendage fragment, R879A mutant
# [12] = cytosolic pH regulators acting via V-ATPase – S. cerevisiae, pHLuorin, HTS validation (AID 504600; in the data active = response above about 15%;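 also: plate controls were DMSO for no effect and reference compound for full effect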); settings: V-ATPase proton transport, at 10 µM, stronger effect = higher value
# [13] = test system: anti-desmoglein-3 scFv antibody binding to human DSG3; assay: blockers of pathogenic pemphigus antibody–desmoglein-3 binding – biochemical, validation compound set, bead-based, flow cytometry, pilot screen (AID 588368;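 active = binding below the plate cutoff, the plate median minus 3 SD, with a reading above zero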;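 also: signal is the median channel fluorescence of bead-bound GFP antibody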); settings: Protein G beads, DSG3-Fc, scFv-GFP binding, at 10 µM, stronger effect = lower value
# [14] = Nile Red efflux blockade in pump-expressing yeast – validation compound set, multiplex, phenotypic, pilot screen (AID 588506);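 also: Nile Red retained in cells so higher fluorescence means more efflux inhibition; 0 = negative control wells and 1 = enniatin B 25 µM full block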; settings: S. cerevisiae pump-expressing triplex, Nile Red efflux flow cytometry; at 10 µM; stronger effect = higher value; the pumps come from Candida albicans
# [15] = target: ATP-binding cassette sub-family B member 6 (Homo sapiens) (UniProt Q9NP58); assay: blockers of ABCB6-driven porphyrin uptake – K562-ABCB6 cells, flow cytometry, validation set, pilot screen (AID 588550;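 active = inhibition above the screen-wide mean plus 3 SD, about 51%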;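 also: 0% = DMSO wells and 100% = benzethonium chloride 70 µM positive control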); settings: K562-ABCB6 porphyrin accumulation, 1 h, at 10 µM, stronger effect = higher value
# [16] = AML differentiation inducers, ER-HoxA9 marrow cells – cell-based, GFP/MAC1 double positive, flow cytometry, validation set, primary screen (AID 588685;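 active = differentiation response of at least 50%, scaled between solvent and reference control, from cells with both markers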;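 also: compound exposure lasts four days before antibody staining and flow analysis; 0% = DMSO wells and 100% = 5 µM fulvestrant positive control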); settings: stronger effect = higher value, normalized: vehicle 0, fulvestrant 100
# Beta-2 adrenergic receptor (Homo sapiens), sequence (P07550 whole entry, looked up): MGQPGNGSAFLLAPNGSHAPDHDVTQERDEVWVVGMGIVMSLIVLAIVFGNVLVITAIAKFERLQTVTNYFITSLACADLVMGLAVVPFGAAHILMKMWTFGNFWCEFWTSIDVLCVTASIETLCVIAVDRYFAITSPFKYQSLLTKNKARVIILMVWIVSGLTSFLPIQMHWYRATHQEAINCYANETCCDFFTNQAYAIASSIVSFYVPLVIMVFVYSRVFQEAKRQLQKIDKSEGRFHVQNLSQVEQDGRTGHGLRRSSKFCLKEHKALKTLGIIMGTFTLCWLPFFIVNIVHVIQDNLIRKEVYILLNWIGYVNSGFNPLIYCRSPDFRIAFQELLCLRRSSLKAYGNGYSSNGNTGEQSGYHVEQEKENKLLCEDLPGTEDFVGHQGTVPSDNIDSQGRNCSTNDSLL
# AP-2 complex subunit beta (Homo sapiens), sequence (P63010 whole entry, looked up, the tested form may be a part, one chain of several): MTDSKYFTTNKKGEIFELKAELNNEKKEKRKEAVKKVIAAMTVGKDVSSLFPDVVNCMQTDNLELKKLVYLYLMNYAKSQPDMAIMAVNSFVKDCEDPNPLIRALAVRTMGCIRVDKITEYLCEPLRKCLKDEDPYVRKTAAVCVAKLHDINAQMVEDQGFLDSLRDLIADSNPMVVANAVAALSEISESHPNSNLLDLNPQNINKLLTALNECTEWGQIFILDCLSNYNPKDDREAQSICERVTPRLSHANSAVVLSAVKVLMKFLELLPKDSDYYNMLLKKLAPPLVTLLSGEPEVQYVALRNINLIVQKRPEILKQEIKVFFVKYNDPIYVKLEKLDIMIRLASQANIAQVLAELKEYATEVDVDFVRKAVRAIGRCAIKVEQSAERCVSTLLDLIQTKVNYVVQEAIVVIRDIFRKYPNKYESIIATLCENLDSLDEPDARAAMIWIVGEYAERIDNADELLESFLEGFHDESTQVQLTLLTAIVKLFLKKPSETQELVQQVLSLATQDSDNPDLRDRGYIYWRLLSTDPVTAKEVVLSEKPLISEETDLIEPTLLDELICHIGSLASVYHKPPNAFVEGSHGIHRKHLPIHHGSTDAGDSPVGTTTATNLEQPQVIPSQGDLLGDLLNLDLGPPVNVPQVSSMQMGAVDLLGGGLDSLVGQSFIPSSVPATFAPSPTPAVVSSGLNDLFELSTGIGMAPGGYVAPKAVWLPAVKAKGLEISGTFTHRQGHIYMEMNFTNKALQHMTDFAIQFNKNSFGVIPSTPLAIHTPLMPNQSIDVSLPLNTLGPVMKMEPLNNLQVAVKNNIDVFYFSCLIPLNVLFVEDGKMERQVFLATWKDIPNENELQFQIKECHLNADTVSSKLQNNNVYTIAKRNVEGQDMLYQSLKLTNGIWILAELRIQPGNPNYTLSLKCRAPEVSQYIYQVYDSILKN
# Integrin beta-1 (Homo sapiens) + Integrin alpha-4 (Homo sapiens), sequence (P05556 whole entry, looked up): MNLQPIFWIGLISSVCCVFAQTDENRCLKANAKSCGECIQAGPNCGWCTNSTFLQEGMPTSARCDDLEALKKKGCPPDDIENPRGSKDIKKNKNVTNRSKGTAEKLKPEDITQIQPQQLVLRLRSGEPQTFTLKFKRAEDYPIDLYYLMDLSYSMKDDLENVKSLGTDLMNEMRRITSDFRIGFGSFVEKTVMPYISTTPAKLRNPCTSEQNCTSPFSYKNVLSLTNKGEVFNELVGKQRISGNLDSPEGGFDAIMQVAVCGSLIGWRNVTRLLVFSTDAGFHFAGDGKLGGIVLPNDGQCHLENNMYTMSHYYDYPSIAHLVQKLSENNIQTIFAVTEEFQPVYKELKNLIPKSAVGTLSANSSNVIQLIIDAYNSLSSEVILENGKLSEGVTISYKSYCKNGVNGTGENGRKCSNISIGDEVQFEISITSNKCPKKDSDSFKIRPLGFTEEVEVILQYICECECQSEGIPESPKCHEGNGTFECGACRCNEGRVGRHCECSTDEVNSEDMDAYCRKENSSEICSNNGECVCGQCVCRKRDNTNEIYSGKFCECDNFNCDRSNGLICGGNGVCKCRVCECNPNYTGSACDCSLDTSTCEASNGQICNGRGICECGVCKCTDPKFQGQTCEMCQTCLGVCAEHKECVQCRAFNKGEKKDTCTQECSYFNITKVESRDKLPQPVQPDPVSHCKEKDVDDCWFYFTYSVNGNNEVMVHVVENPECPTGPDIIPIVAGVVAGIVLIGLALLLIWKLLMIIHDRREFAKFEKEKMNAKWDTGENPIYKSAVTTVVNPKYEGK
# Integrin beta-1 (Homo sapiens) + Integrin alpha-4 (Homo sapiens), sequence (P13612 whole entry, looked up): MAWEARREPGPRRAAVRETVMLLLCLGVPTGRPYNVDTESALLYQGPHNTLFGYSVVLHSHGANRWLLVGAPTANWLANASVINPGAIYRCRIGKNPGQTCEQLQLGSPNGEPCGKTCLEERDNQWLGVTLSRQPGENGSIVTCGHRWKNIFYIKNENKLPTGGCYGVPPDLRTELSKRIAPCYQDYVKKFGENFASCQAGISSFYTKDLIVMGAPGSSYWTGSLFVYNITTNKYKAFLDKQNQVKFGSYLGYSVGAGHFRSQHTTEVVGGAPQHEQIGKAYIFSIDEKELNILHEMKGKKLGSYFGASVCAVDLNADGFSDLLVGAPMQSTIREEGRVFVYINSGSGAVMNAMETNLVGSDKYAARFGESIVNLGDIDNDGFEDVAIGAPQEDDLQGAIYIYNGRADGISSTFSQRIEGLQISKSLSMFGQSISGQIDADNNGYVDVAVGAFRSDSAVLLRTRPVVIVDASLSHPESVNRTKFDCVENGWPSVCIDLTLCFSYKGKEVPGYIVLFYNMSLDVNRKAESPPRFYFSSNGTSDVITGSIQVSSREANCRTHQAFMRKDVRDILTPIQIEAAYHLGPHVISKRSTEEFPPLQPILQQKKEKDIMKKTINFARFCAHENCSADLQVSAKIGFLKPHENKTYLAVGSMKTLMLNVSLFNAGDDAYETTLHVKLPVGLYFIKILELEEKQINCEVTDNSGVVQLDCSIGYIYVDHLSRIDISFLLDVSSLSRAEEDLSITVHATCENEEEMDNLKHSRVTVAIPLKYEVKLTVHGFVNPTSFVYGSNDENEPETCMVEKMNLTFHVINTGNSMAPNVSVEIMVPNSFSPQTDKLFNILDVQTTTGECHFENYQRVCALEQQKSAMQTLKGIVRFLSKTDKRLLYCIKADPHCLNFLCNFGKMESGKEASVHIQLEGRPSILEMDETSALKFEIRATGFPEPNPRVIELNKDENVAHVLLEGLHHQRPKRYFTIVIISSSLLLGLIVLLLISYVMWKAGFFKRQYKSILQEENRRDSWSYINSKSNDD
# ATP-binding cassette sub-family B member 6 (Homo sapiens), sequence (Q9NP58 whole entry, looked up): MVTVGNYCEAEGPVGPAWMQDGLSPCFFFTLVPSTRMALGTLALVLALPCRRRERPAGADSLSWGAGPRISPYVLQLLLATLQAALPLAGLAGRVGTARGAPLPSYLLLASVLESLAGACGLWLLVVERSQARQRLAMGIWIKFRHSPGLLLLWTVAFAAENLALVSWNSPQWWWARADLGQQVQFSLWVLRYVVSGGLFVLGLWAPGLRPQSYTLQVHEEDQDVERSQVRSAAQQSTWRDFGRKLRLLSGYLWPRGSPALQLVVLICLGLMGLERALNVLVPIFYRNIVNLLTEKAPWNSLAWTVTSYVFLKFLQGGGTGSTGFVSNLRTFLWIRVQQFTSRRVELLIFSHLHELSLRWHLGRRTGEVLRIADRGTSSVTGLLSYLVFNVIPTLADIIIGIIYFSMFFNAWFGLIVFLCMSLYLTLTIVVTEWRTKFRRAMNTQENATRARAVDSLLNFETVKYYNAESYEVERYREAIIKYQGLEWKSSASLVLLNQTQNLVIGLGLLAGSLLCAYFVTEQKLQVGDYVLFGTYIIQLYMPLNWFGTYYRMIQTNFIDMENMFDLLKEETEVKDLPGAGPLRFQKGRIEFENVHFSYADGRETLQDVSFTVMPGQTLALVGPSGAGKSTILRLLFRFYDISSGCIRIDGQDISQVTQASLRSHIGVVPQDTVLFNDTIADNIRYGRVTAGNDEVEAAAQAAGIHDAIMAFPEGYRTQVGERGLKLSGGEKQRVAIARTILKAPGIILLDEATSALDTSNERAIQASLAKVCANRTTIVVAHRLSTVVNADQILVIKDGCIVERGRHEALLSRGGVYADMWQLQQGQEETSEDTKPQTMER
# Beta-adrenergic receptor kinase 1 (Homo sapiens), sequence (P25098 whole entry, looked up): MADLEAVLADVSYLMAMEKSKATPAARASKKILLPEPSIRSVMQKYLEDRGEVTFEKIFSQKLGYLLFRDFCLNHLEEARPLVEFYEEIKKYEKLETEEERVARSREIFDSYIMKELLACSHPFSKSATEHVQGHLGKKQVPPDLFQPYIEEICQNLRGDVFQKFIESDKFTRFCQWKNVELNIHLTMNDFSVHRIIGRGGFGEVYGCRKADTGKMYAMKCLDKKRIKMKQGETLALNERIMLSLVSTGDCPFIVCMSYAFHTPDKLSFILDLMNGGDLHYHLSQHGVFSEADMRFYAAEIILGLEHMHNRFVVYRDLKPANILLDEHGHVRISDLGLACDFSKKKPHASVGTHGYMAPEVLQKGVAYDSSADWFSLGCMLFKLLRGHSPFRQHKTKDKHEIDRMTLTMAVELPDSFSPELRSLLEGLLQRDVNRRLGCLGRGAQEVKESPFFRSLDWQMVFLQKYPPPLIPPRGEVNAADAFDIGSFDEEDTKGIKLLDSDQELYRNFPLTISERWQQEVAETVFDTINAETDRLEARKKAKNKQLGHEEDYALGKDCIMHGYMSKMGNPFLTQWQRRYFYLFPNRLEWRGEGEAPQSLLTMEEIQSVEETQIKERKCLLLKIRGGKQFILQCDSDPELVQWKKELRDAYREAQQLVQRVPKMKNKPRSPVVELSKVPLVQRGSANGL
Compound,percent of DMSO control GFP [1],GFP response vs DMSO [2],percent response of DMSO control [3],GFP response vs DMSO [4],"GFP response, % of DMSO [5]",double positive events [6] [%],vesicle binding response [6],inhibition [7],superoxide response (% of plate) [8],aptamer binding inhibition [9],response [10],inhibition [11],response [12],binding (% of control) [13],efflux inhibition (fraction of control) [14],inhibition [15],differentiation response [16]
Cn1cc(CN2CCC(C(=O)N3CCCCC3)CC2)c(-c2ccccc2F)n1,95.9% (inactive),137% (inactive),104% (inactive),85.8% (inactive),94.2% (inactive),63.2,131% (inactive),5.49% (inactive),92.8% (inactive),4% (inactive),-5.43% (inactive),0.65% (inactive),-1.21% (inactive),104% (inactive),-0.02 (inactive),16% (inactive),0% (inactive)
O=C(O)CCC(=O)c1ccc(-c2ccccc2)cc1,102% (inactive),102% (inactive),102% (inactive),125% (inactive),108% (inactive),65.4,245% (inactive),-9.13% (inactive),99.8% (inactive),-1% (inactive),11.2% (inactive),10.7% (inactive),-4.64% (inactive),103% (inactive),0.36 (inactive),0% (inactive),-11.9% (inactive)
CC(C)CN1CCN(Cc2ccc3ncccc3c2)CC1CCO (stereo not drawn),103% (inactive),96.2% (inactive),118% (inactive),84.8% (inactive),103% (inactive),62,290% (inactive),4.73% (inactive),95% (inactive),-1% (inactive),-8.31% (inactive),-6.16% (inactive),1.7% (inactive),103% (inactive),0.24 (inactive),-9% (inactive),6.11% (inactive)
COc1ccc(/C=C\c2nc(=O)c3ccccc3o2)cc1,111% (inactive),100% (inactive),101% (inactive),81.5% (inactive),96.7% (inactive),64.1,360% (inactive),6.81% (inactive),108% (inactive),5% (inactive),2.1% (inactive),0.71% (inactive),8.52% (inactive),98% (inactive),-0.01 (inactive),3% (inactive),6.11% (inactive)
COc1ccc(CCNC(=O)c2ccc(Cl)cc2)cc1OC,103% (inactive),109% (inactive),107% (inactive),121% (inactive),111% (inactive),59.6,196% (inactive),2.93% (inactive),107% (inactive),-1% (inactive),6.98% (inactive),-0.98% (inactive),-0.59% (inactive),104% (inactive),0.39 (inactive),-7% (inactive),-17.7% (inactive)
CC12CN3CC(C)(CN(C1)C3c1ccc(Cl)cc1Cl)C2=O (stereo not drawn),103% (inactive),98.3% (inactive),112% (inactive),94.7% (inactive),104% (inactive),67.5,387% (inactive),5.77% (inactive),98.9% (inactive),4% (inactive),-10.5% (inactive),-0.61% (inactive),-0.6% (inactive),95.1% (inactive),-0.01 (inactive),-3% (inactive),-8.55% (inactive)
Cc1cn([C@H]2C[C@H](N=[N+]=[N-])[C@@H](CO)O2)c(=O)[nH]c1=O,94.2% (inactive),138% (inactive),110% (inactive),82.5% (inactive),95.9% (inactive),61.7,179% (inactive),16.2% (inactive),88.8% (inactive),6% (inactive),2.53% (inactive),-5.32% (inactive),9.2% (inactive),103% (inactive),0.05 (inactive),13% (inactive),14.7% (inactive)
O=C(COc1ccc(F)cc1)OCCN1CCOCC1,102% (inactive),95.1% (inactive),112% (inactive),93.3% (inactive),102% (inactive),62.8,246% (inactive),-2.53% (inactive),89.6% (inactive),0% (inactive),-7.72% (inactive),-0.56% (inactive),21.8% (active),96.4% (inactive),-0.1 (inactive),-1% (inactive),-6.6% (inactive)
CC12CCC(C(=O)N3CCc4ccccc43)(CC1=O)C2(C)C (stereo not drawn),101% (inactive),102% (inactive),97.6% (inactive),95.9% (inactive),91.2% (inactive),60.3,115% (inactive),-2.43% (inactive),108% (inactive),13% (inactive),-16.3% (inactive),5.6% (inactive),2.72% (inactive),102% (inactive),-0.24 (inactive),4% (inactive),-10.4% (inactive)
CCC(=O)Nc1ccc(C(=O)N2CCN(C(=O)c3ccco3)CC2)cc1,101% (inactive),109% (inactive),104% (inactive),101% (inactive),99.7% (inactive),64.9,202% (inactive),4.73% (inactive),101% (inactive),0% (inactive),-11.7% (inactive),0.87% (inactive),-1.11% (inactive),95.5% (inactive),-0.23 (inactive),0% (inactive),7.09% (inactive)
Cc1c(O)c(=O)ccn1C,90.4% (inactive),121% (inactive),103% (inactive),76.5% (inactive),95.4% (inactive),64.3,412% (inactive),6.46% (inactive),99.1% (inactive),1% (inactive),-11.3% (inactive),-9.42% (inactive),3.11% (inactive),102% (inactive),0.27 (inactive),9% (inactive),-3.28% (inactive)
CC(C)(C)c1ccc(/C=C/C(=O)N2CCCCC2)cc1,96.1% (inactive),103% (inactive),78.7% (inactive),116% (inactive),97.7% (inactive),59.2,150% (inactive),10.5% (inactive),98.8% (inactive),1% (inactive),46.6% (active),3.48% (inactive),-0.06% (inactive),98.4% (inactive),0.26 (inactive),8% (inactive),8.8% (inactive)
COc1ccc(C2=NOC(COc3ccc4c(C)cc(=O)oc4c3)C2)c(OC)c1 (stereo not drawn),99% (inactive),94.6% (inactive),96% (inactive),116% (inactive),91.3% (inactive),62.4,171% (inactive),-11.8% (inactive),99.1% (inactive),4% (inactive),12.7% (inactive),2.4% (inactive),1.1% (inactive),95.6% (inactive),0.04 (inactive),10% (inactive),3.45% (inactive)
O=C(Oc1ccc2c3c(c(=O)oc2c1)CCCC3)c1ccco1,101% (inactive),101% (inactive),96% (inactive),102% (inactive),85% (inactive),62.5,126% (inactive),-6.04% (inactive),99.3% (inactive),5% (inactive),5.57% (inactive),11.5% (inactive),0.75% (inactive),96.5% (inactive),0.62 (active),6% (inactive),-5.68% (inactive)
CC(=O)c1cccc2c(O)c(C3=Nc4ccccc4C3=O)[nH]c12,88% (inactive),118% (inactive),114% (inactive),85.3% (inactive),90.8% (inactive),69.7,202% (inactive),-29.4% (inactive),129% (inactive),4% (inactive),-1.02% (inactive),-5.62% (inactive),0.43% (inactive),103% (inactive),0.23 (inactive),9% (inactive),4.91% (inactive)
O=C1CN(O)C=C2N=c3ccccc3=C2N1c1ccc([N+](=O)[O-])cc1,106% (inactive),108% (inactive),107% (inactive),101% (inactive),107% (inactive),61.3,124% (inactive),-17.2% (inactive),106% (inactive),2% (inactive),-10.9% (inactive),-5.08% (inactive),1% (inactive),100% (inactive),-0.13 (inactive),19% (inactive),-3.11% (inactive)
CC1=C(C)C(=O)C(CCCCC#CCCCC#CCO)=C(C)C1=O,99.3% (inactive),99.6% (inactive),99.6% (inactive),108% (inactive),107% (inactive),62.8,137% (inactive),20.2% (inactive),77.4% (inactive),4% (inactive),-12.4% (inactive),-0.87% (inactive),1.96% (inactive),103% (inactive),-0.13 (inactive),-1% (inactive),5.85% (inactive)
COc1ccc(NC(=O)C2OC3OC(C)(C)OC3C3OC(C)(C)OC23)cc1 (stereo not drawn),98.9% (inactive),98.6% (inactive),98.3% (inactive),106% (inactive),119% (inactive),63.5,203% (inactive),13.4% (inactive),103% (inactive),5% (inactive),-8.79% (inactive),-12.6% (inactive),1.13% (inactive),106% (inactive),-0.04 (inactive),5% (inactive),0.92% (inactive)
CC(C)C12CN3CC(C(C)C)(CN(C1)C3c1ccccc1O)C2=O (stereo not drawn),94.4% (inactive),120% (inactive),104% (inactive),75.9% (inactive),87% (inactive),66.6,192% (inactive),10.3% (inactive),94.7% (inactive),6% (inactive),-10.3% (inactive),-9.47% (inactive),-6% (inactive),99% (inactive),0.12 (inactive),5% (inactive),-6.55% (inactive)
